Data taken from PubChem BioAssay AID1159580 (chemical genetic matrix, 2015).
Screen size: about 5,500 compounds; about 2,000 (36%) were called active. Not shown: some 18% with an inconclusive outcome. No stated cut-off is given here; in the data, active means normalized growth mostly below about 0.91 (no sharp cut-off); inconclusive means no clear call, values can overlap the other calls; inactive means mostly above about 0.92. This is one part of the list.

Test: chemical genetic growth profiling, strain panel (AID 1159580);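 further: tested at 20 µM; growth read once vehicle control cultures reached saturation at 30 °C; 1 = growth at the plate median or of vehicle wells; lower values mean less growth of the strain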
Settings: growth OD

Measured: normalized growth

CCn1cc(C(=O)O)c(=O)c2cc(F)c(N3CCNCC3)nc21
inactive: S. cerevisiae deletion strains, locus YJR066W, strain TOR1, active compounds read low 0.976 | S. cerevisiae deletion strains, locus YJR075W, strain HOC1, active compounds read low 1.01 | S. cerevisiae deletion strains, locus YKL009W, strain mrt4, active compounds read low 1.01 | S. cerevisiae deletion strains, locus YKL068W, active compounds read low 1.01 | S. cerevisiae deletion strains, locus YKL085W, strain MDH1 (second series), active compounds read low 1.01 | S. cerevisiae deletion strains, locus YKL085W, strain MDH1, active compounds read low 1.01 | S. cerevisiae deletion strains, locus YKL160W, strain elf1, active compounds read low 1 | S. cerevisiae deletion strains, locus YKL190W, strain CNB1, active compounds read low 1.02 | S. cerevisiae deletion strains, locus YKR001C, strain vps1, active compounds read low 1.02 | S. cerevisiae deletion strains, locus YKR026C, strain gcn3, active compounds read low 0.989 | S. cerevisiae deletion strains, locus YKR091W, strain srl3, active compounds read low 0.983 | S. cerevisiae deletion strains, locus YLL001W, strain dnm1, active compounds read low 0.991 | S. cerevisiae deletion strains, locus YLL026W, active compounds read low 0.992 | S. cerevisiae deletion strains, locus YLL041C, strain sdh2, active compounds read low 0.964 | S. cerevisiae deletion strains, locus YLR027C, strain aat2, active compounds read low 0.989 | S. cerevisiae deletion strains, locus YLR039C, strain RIC1, active compounds read low 1.01 | S. cerevisiae deletion strains, locus YLR058C, strain SHM2, active compounds read low 1.02 | S. cerevisiae deletion strains, locus YLR102C, strain apc9, active compounds read low 1.01 | S. cerevisiae deletion strains, locus YLR113W, strain HOG1, active compounds read low 1.08 | S. cerevisiae deletion strains, locus YLR221C, strain rsa3, active compounds read low 0.984 | S. cerevisiae deletion strains, locus YLR258W, strain gsy2, active compounds read low 0.987 | S. cerevisiae deletion strains, locus YLR262C, strain YPT6 (second series), active compounds read low 0.945 | S. cerevisiae deletion strains, locus YLR262C, strain YPT6, active compounds read low 1.03 | S. cerevisiae deletion strains, locus YLR268W, strain sec22, active compounds read low 1.01 | S. cerevisiae deletion strains, locus YLR320W, strain mms22, active compounds read low 0.999 | S. cerevisiae deletion strains, locus YLR330W, strain CHS5, active compounds read low 1.01 | S. cerevisiae deletion strains, locus YLR342W, strain FKS1 (second series), active compounds read low 1.03 | S. cerevisiae deletion strains, locus YLR342W, strain FKS1, active compounds read low 0.981 | S. cerevisiae deletion strains, locus YLR357W, strain rsc2, active compounds read low 0.897 | S. cerevisiae deletion strains, locus YLR370C, strain arc18, active compounds read low 0.975 | S. cerevisiae deletion strains, locus YLR371W, strain rom2, active compounds read low 1.02 | S. cerevisiae deletion strains, locus YLR384C, strain iki3, active compounds read low 0.983 | S. cerevisiae deletion strains, locus YLR418C, strain cdc73, active compounds read low 1.01 | S. cerevisiae deletion strains, locus YML016C, strain PPZ1, active compounds read low 1.01 | S. cerevisiae deletion strains, locus YML032C, strain rad52, active compounds read low 1.02 | S. cerevisiae deletion strains, locus YML120C, strain ndi1, active compounds read low 0.983 | S. cerevisiae deletion strains, locus YML124C, strain tub3, active compounds read low 1.01 | S. cerevisiae deletion strains, locus YMR058W, strain fet3, active compounds read low 0.982 | S. cerevisiae deletion strains, locus YMR078C, strain ctf18, active compounds read low 1 | S. cerevisiae deletion strains, locus YMR125W, strain sto1, active compounds read low 0.973 | S. cerevisiae deletion strains, locus YMR129W, active compounds read low 0.981 | S. cerevisiae deletion strains, locus YMR205C, strain PFK2, active compounds read low 1.01 | S. cerevisiae deletion strains, locus YMR223W, strain ubp8, active compounds read low 1.02 | S. cerevisiae deletion strains, locus YMR231W, strain pep5, active compounds read low 0.991 | S. cerevisiae deletion strains, locus YMR307W, strain GAS1, active compounds read low 1.02 | S. cerevisiae deletion strains, locus YNL067W, strain RPL9B, active compounds read low 1 | S. cerevisiae deletion strains, locus YNL071W, strain lat1, active compounds read low 0.968 | S. cerevisiae deletion strains, locus YNL153C, strain GIM3, active compounds read low 0.99 | S. cerevisiae deletion strains, locus YNL183C, strain NPR1, active compounds read low 0.982 | S. cerevisiae deletion strains, locus YNL209W, strain ssb2, active compounds read low 0.971 | S. cerevisiae deletion strains, locus YNL233W, strain BNI4, active compounds read low 0.978 | S. cerevisiae deletion strains, locus YNL248C, strain rpa49, active compounds read low 0.989 | S. cerevisiae deletion strains, locus YNL250W, strain rad50, active compounds read low 1.03 | S. cerevisiae deletion strains, locus YNL271C, strain bni1, active compounds read low 1.02 | S. cerevisiae deletion strains, locus YNL298W, strain CLA4, active compounds read low 1.01 | S. cerevisiae deletion strains, locus YNL307C, strain MCK1, active compounds read low 1.02 | S. cerevisiae deletion strains, locus YNL322C, strain KRE1 (second series), active compounds read low 0.976 | S. cerevisiae deletion strains, locus YNR049C, strain mso1, active compounds read low 0.981 | S. cerevisiae deletion strains, locus YNR052C, strain pop2, active compounds read low 1.02 | S. cerevisiae deletion strains, locus YOL006C, strain TOP1, active compounds read low 1.02 | S. cerevisiae deletion strains, locus YOL012C, strain htz1 1.02 | S. cerevisiae deletion strains, locus YOL147C, strain pex11, active compounds read low 1.02 | S. cerevisiae deletion strains, locus YOR001W, strain rrp6, active compounds read low 0.987 | S. cerevisiae deletion strains, locus YOR061W, strain CKA2, active compounds read low 1.02 | S. cerevisiae deletion strains, locus YOR069W, strain VPS5, active compounds read low 1.01 | S. cerevisiae deletion strains, locus YOR070C, strain gyp1, active compounds read low 0.993 | S. cerevisiae deletion strains, locus YOR080W, strain dia2, active compounds read low 0.993 | S. cerevisiae deletion strains, locus YOR083W, strain WHI5, active compounds read low 0.99 | S. cerevisiae deletion strains, locus YOR106W, strain vam3, active compounds read low 0.988 | S. cerevisiae deletion strains, locus YOR136W, strain idh2, active compounds read low 1.01 | S. cerevisiae deletion strains, locus YOR144C, strain elg1, active compounds read low 1.01 | S. cerevisiae deletion strains, locus YOR184W, strain ser1, active compounds read low 1.02 | S. cerevisiae deletion strains, locus YOR231W, strain MKK1, active compounds read low 1.05 | S. cerevisiae deletion strains, locus YOR265W, strain rbl2, active compounds read low 0.986 | S. cerevisiae deletion strains, locus YOR270C, strain vph1, active compounds read low 0.991 | S. cerevisiae deletion strains, locus YOR290C, strain snf2, active compounds read low 0.961 | S. cerevisiae deletion strains, locus YOR316C, strain cot1, active compounds read low 1.02 | S. cerevisiae deletion strains, locus YPL051W, strain arl3, active compounds read low 0.994 | S. cerevisiae deletion strains, locus YPL078C, strain atp4, active compounds read low 0.984 | S. cerevisiae deletion strains, locus YPL106C, strain sse1, active compounds read low 0.947 | S. cerevisiae deletion strains, locus YPL240C, strain hsp82, active compounds read low 0.977 | S. cerevisiae deletion strains, locus YPL241C, strain CIN2, active compounds read low 1.01 | S. cerevisiae deletion strains, locus YPL256C, strain CLN2, active compounds read low 1.04 | S. cerevisiae deletion strains, locus YPR119W, strain clb2, active compounds read low 1.01 | S. cerevisiae deletion strains, locus YPR141C, strain kar3, active compounds read low 1.01 | S. cerevisiae deletion strains, locus YPR163C, strain tif3, active compounds read low 1.03 | S. cerevisiae deletion strains, locus YPR167C, strain met16, active compounds read low 1.01 | S. cerevisiae deletion strains, strain wtn01, active compounds read low 1.01 | S. cerevisiae strains, strain wild type, active compounds read low 1.02
